Molecules are shown by their SMILES. Inconclusive results are not listed. Activity calls are given as the source filed them. The calls were made as follows, unless noted: active = hit-call score of the fitted dose curve at least 0.9, where 1 is the maximum; inconclusive = response in the unintended direction; inactive = score below 0.9.

Read-out in assay [1]: xenobiotic metabolism (CYP1A1), CYP1A1 (gene 1543)
The experiment in a line: CLD_CYP1A1_6hr: CellzDirect (CLD) Gene Expression Assay for xenobiotic metabolism (CYP1A1) at 6 hours (AID 2283661).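 As to AC50: potency for transcript induction above DMSO vehicle baseline.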 The method, boiled down:
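Read-out 6 h post-dose: qNPA chemiluminescent quantitation of transcript induction against 0.2% DMSO. Cells were cultured primary human hepatocytes from two separate donor preparations; phase-contrast morphology annotated apparent cytotoxicity.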

For assay [2], the system named is Thyroperoxidase (TPO), gene 54314. The experiment in a line: CCTE_Simmons_AUR_rTPO: CCTE's Amplex UltraRed Assay for Thyroperoxidase (TPO) Inhibition, Simmons Lab (AID 2283662).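 As to AC50: potency for loss of signal meaning inhibition of peroxidase activity.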 The method in brief:
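Rat thyroid microsomes (5 ug protein) were incubated with test compound (8 concentrations, 5 nM–87.5 uM final, 0.5% DMSO), 25 uM Amplex UltraRed and 300 uM H2O2 in 200 mM phosphate buffer for 30 min at 37C in the dark; fluorescence read at 544/590 nm.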

The nature of assay [3]: CCTE_Simmons_CellTiterGLO_HEK293T: Viability Assessment in CCTE's Assays for Thyroperoxidase (TPO) Inhibition, Simmons Lab (AID 2283665).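 As to AC50: cells exposed to compound for 24 h before readout; actives reduce ATP signal below DMSO vehicle meaning cytotoxicity.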 The method, boiled down:
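Luminescent ATP readout (CellTiter-Glo, 20 min at room temperature) after 24 hr exposure of HEK293T cells to 5 nM–87.5 uM final compound; signal loss relative to DMSO vehicle indicated cytotoxicity; dichlone titrated as positive control.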
Background: In ATP-based viability assays light output follows the ATP content of the culture.

The nature of assay [4]: Tanguay_ZF_120hpf_TR_legacy: (Legacy) Oregon State University Tanguay Lab 120 Hour Post-fertilization zebrafish Assay for Touch Response (AID 2283667). The method, boiled down:
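Binary touch-response call at 120 hpf, analysed as gain of signal versus DMSO baseline. Wild-type 5D larvae, static exposure at 28C, 0.64% DMSO final; 5uM trimethyltin chloride as positive control.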

Read-out in assay [5]: Cytochrome P450 (CYP24A1_1), CYP24A1 (gene 1591)
The assay is described as follows: LTEA_HepaRG_CYP24A1_1: Life Technologies and Expression Analysis (LTEA) Assay for Cytochrome P450 (CYP24A1_1) using HepaRG (AID 2283671; active = hit-call score of the fitted dose curve at least 0.9, where 1 is the maximum; inactive = score below 0.9). Conditions: mRNA level, 48 h; actives raise or lower the signal. The method in brief: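 Readout is CYP24A1 transcript level by qRT-PCR, normalized to three housekeeping genes, with gain or loss of signal fitted against 0.5% DMSO. Human HepaRG cells received compound for 48 h at up to 100 uM.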

Read-out in assay [6]: xenobiotic metabolism (CYP1A1), CYP1A1 (gene 1543)
The assay is described as follows: CLD_CYP1A1_24hr: CellzDirect (CLD) Gene Expression Assay for xenobiotic metabolism (CYP1A1) at 24 hours (AID 2283673).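 Also: CYP1A1 mRNA level by quantitative nuclease protection with chemiluminescence.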 The method in brief:
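Transcript levels were read at 24 h by qNPA chemiluminescence in human liver primary cells. Cells got daily fresh dosing at multiple concentrations (vehicle 0.2% DMSO). Induction fitted upward against DMSO; phase-contrast cytotoxicity annotated.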

Read-out in assay [7]: ABC Transporter (ABCB11), ABCB11 (gene 8647)
The assay is described as follows: CLD_ABCB11_6hr: CellzDirect (CLD) Gene Expression Assay for ABC Transporter (ABCB11) at 6 hours (AID 2283675).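 Also: hits raise ABCB11 mRNA level so AC50 marks induction.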 The method, boiled down: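 Read-out was ABCB11 mRNA gain of signal by quantitative nuclease protection assay, relative to 0.2% DMSO vehicle, 6 h post-dose. Cells were primary human hepatocytes from two donors, treated across multiple concentrations; phase-contrast cytotoxicity noted yes/no.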

Read-out in assay [8]: Cytochrome P450 2C19 (Homo sapiens) (UniProt P33261)
The experiment in a line: CLD_CYP2C19_6hr: CellzDirect (CLD) Gene Expression Assay for xenobiotic metabolism (CYP2C19) at 6 hours (AID 2283678). The method in brief:
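CYP2C19 transcript induction was quantified by quantitative nuclease protection assay with chemiluminescent read-out, 6 h after dosing. Cells were primary human hepatocytes from two donor preparations, given fresh dosing solutions daily in 0.2% DMSO vehicle. Activity was relative to DMSO.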

The nature of assay [9]: CCTE_Padilla_ZF_144hpf_TERATOSCORE: (Legacy) CCTE's 144 Hour Post-fertilization zebrafish Assay Teratoscore, Padilla Lab (AID 2283679; active = hit-call score of the fitted dose curve at least 0.9, where 1 is the maximum; inactive = score below 0.9;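 as to AC50: zebrafish embryos with chorions exposed by immersion from 6-8 hpf to 5 dpf with daily renewal; teratogenicity score from eye scoring of death hatching and malformations at 144 hpf; higher score means more developmental defects relative to DMSO baseline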). The method in brief: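 Larvae scored by eye at 144 hpf for death, hatching and malformations after a day in clean Hanks'. Before that, daily-renewed exposure at 80 uM (0.4% DMSO, 26C) from roughly 6-8 hpf through 5 dpf, 4 embryos per chemical.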

Read-out in assay [10]: Cytochrome P450 3A4 (Homo sapiens) (UniProt P08684)
The assay is described as follows: CLD_CYP3A4_6hr: CellzDirect (CLD) Gene Expression Assay for xenobiotic metabolism (CYP3A4) at 6 hours (AID 2283680). The method, boiled down:
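CYP3A4 mRNA induction, 6 h after dosing of cultured primary human hepatocytes from two donors, read by quantitative nuclease protection (qNPA, chemiluminescence). Vehicle 0.2% DMSO as baseline; morphology-based cytotoxicity annotated yes/no.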

Read-out in assay [11]: xenobiotic metabolism (CYP1A2), CYP1A2 (gene 1544)
The assay is described as follows: CLD_CYP1A2_24hr: CellzDirect (CLD) Gene Expression Assay for xenobiotic metabolism (CYP1A2) at 24 hours (AID 2283683). The method, boiled down:
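CYP1A2 mRNA induction measured by quantitative nuclease protection (chemiluminescent) in human primary hepatocytes 24 h after multi-concentration chemical dosing with daily fresh solutions. DMSO (0.2%) baseline; positive-direction fitting; morphology-based cytotoxicity noted.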

Read-out in assay [12]: ABC Transporter (ABCB1), ABCB1 (gene 5243)
The experiment in a line: CLD_ABCB1_24hr: CellzDirect (CLD) Gene Expression Assay for ABC Transporter (ABCB1) at 24 hours (AID 2283684).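 As to AC50: potency for increase in ABCB1 mRNA relative to DMSO vehicle.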 The method, boiled down:
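ABCB1 mRNA induction versus 0.2% DMSO vehicle was read by qNPA chemiluminescence at 24 h. Cultured human hepatocytes from two donor preparations received daily fresh dosing, and phase-contrast cytotoxicity calls were annotated alongside the data.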

Read-out in assay [13]: Cytochrome P450 2B6 (Homo sapiens) (UniProt P20813)
The assay is described as follows: CLD_CYP2B6_24hr: CellzDirect (CLD) Gene Expression Assay for xenobiotic metabolism (CYP2B6) at 24 hours (AID 2283686). The method in brief: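 qNPA chemiluminescent measurement of mRNA at 24 hours in human primary hepatocyte cultures from two donor preparations, with daily fresh dosing and 0.2% DMSO vehicle as baseline. Morphology-based cytotoxicity flagged yes/no.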

Read-out in assay [14]: alkyl and aryl transferase (GSTA2), GSTA2 (gene 2939)
The experiment in a line: CLD_GSTA2_6hr: CellzDirect (CLD) Gene Expression Assay for alkyl and aryl transferase (GSTA2) at 6 hours (AID 2283666). The method in brief: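 GSTA2 transcript induction at 6 h, quantified by nuclease protection (qNPA) with chemiluminescent detection, in human liver primary hepatocytes exposed to several compound concentrations with 0.2% DMSO as baseline; phase-contrast morphology annotated apparent cytotoxicity.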

Assay [15] in a line: CLD_ACTIN_24hr: CellzDirect (CLD) Gene Expression Assay for Baseline Control (Actin) at 24 hours (AID 2283670). The method, boiled down:
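This 24 h qNPA (S1 nuclease protection, chemiluminescence) actin transcript readout in cultured human liver primary cells serves as baseline control. Signal is fitted upward relative to 0.2% DMSO; chemicals tested at multiple concentrations across two donor preparations.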

Read-out in assay [16]: Cytochrome P450 2C19 (Homo sapiens) (UniProt P33261)
The experiment in a line: CLD_CYP2C19_24hr: CellzDirect (CLD) Gene Expression Assay for xenobiotic metabolism (CYP2C19) at 24 hours (AID 2283687).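 Also: activity means mRNA induction above DMSO vehicle baseline.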 The method, boiled down: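 CYP2C19 mRNA was quantified by qNPA chemiluminescence after 24 h of daily dosing of cultured human primary hepatocytes from two donors; vehicle was 0.2% DMSO, and increases over DMSO baseline were fitted.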

Read-out in assay [17]: Cytochrome P450 2C9 (Homo sapiens) (UniProt P11712)
The experiment in a line: CLD_CYP2C9_24hr: CellzDirect (CLD) Gene Expression Assay for xenobiotic metabolism (CYP2C9) at 24 hours (AID 2283688). The method in brief:
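Induction of CYP2C9 mRNA was quantified by quantitative nuclease protection assay (chemiluminescence), gain of signal versus 0.2% DMSO vehicle, 24 h after dosing. Human primary hepatocytes (two donors) received fresh chemical daily at multiple concentrations; morphology-based cytotoxicity flagged yes/no.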

Read-out in assay [18]: organic anion transporter (SLCO1B1), SLCO1B1 (gene 10599)
The assay is described as follows: CLD_SLCO1B1_6hr: CellzDirect (CLD) Gene Expression Assay for organic anion transporter (SLCO1B1) at 6 hours (AID 2283668).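 Also: active means mRNA induction above DMSO baseline.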 The method in brief: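 SLCO1B1 mRNA induction measured 6 h after dosing by quantitative nuclease protection with chemiluminescent read-out, in human primary hepatocyte cultures given chemicals at several concentrations (vehicle 0.2% DMSO). Increase over DMSO baseline fitted; morphology-based cytotoxicity annotated yes/no.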

Read-out in assay [19]: Cytochrome P450 2B6 (Homo sapiens) (UniProt P20813)
The assay is described as follows: CLD_CYP2B6_6hr: CellzDirect (CLD) Gene Expression Assay for xenobiotic metabolism (CYP2B6) at 6 hours (AID 2283677).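 Also: actives raise CYP2B6 transcript above DMSO baseline so AC50 marks an inducer.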 The method, boiled down: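 CYP2B6 transcript levels, read by chemiluminescent qNPA, were fitted for increase versus DMSO baseline; cultured human liver hepatocytes from two donor preparations were harvested 6 h after exposure to test chemicals at multiple concentrations.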

Sequence of Cytochrome P450 2C19 (Homo sapiens) (P33261 whole entry, looked up): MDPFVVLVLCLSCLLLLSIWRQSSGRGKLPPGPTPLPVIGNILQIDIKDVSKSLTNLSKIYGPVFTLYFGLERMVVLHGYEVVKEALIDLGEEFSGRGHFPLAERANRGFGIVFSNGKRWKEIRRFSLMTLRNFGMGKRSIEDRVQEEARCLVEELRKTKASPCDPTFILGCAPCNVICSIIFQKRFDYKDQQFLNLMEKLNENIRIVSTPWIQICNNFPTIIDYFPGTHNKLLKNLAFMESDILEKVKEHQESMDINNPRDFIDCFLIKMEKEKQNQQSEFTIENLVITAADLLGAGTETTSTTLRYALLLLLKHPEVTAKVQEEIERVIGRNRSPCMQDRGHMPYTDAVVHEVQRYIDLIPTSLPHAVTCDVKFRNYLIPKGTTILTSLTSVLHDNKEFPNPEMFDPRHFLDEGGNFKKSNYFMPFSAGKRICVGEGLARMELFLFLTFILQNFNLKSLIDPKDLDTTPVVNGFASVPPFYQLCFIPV
Sequence of Cytochrome P450 3A4 (Homo sapiens) (P08684 whole entry, looked up): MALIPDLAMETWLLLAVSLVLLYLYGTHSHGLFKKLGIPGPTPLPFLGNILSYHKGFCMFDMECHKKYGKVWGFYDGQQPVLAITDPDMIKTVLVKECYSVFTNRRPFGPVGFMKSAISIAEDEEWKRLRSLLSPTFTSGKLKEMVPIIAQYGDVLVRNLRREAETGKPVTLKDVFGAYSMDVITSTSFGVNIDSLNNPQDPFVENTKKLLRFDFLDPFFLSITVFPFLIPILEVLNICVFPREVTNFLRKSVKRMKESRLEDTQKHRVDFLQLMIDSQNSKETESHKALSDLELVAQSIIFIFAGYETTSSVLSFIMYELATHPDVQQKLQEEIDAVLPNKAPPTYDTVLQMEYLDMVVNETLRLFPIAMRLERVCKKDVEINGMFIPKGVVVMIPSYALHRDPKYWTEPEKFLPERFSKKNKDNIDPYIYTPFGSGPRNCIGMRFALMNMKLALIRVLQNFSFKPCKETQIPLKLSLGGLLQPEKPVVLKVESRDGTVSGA

In general, AC50 refers to the midpoint of the concentration-response curve, whichever way the signal moves. On to `CCCN(CCOc1c(Cl)cc(Cl)cc1Cl)C(=O)n1ccnc1`, for which the AC50 is 0.0868 µM (active) in [1]; 89.5 µM (active) in assay [3]; 1.89 µM (active) in assay [6]; 5.63 µM (active) in assay [9]; 0.378 µM (active) in assay [11]; 32.7 µM (active) in [12]. Further, the AC50 in assay [13] is 1.89 µM (active). Besides, the call in assay [2], in assay [4], in assay [5], in [7], in assay [8] and in assay [10] was inactive.
Take `CNC(=O)Oc1cccc(N=CN(C)C)c1`: the result in [1], in assay [3], in [14], in [4], in assay [15] and in assay [7] was inactive. Besides, the outcome in assay [8], in assay [9], in assay [10], in [11], in [12] and in assay [16] was inactive. For the same compound, the result in assay [17] was inactive. In addition, the AC50 in assay [2] was 19.8 µM (active).
In the case of `COC(=O)c1ccccc1S(=O)(=O)NC(=O)Nc1nc(C)nc(OC)n1`, the AC50 in [1] was 20 µM (active); in assay [11], 3.08 µM (active). The call in assay [18], in assay [15], in assay [7], in assay [8], in assay [9] and in assay [12] was inactive. Besides, the call in [13] and in assay [16] was inactive.
As for `Clc1ccccc1-c1nnc(-c2ccccc2Cl)nn1`, the outcome in assay [1], in assay [14], in [7], in assay [8], in assay [9] and in assay [10] was inactive. For the same compound, the compound was called inactive in assay [12], in assay [16] and in [17]. Also, the values for the AC50 in assay [11] and in assay [13] were 4.38 µM (active) and 0.00929 µM (active), respectively.
`COC(=O)c1ccccc1CS(=O)(=O)NC(=O)Nc1nc(OC)cc(OC)n1`: the concentration at half-maximal activity (AC50) in assay [1] and in assay [11] was 20 µM (active) in each case. The result in assay [14], in assay [7], in assay [8], in assay [9], in assay [12] and in assay [13] was inactive. In addition, the outcome in assay [16] and in assay [17] was inactive.
With `CCC(C)Nc1c([N+](=O)[O-])cc(C(C)(C)C)cc1[N+](=O)[O-]` (configuration not stated), the AC50 in assay [1] was 3.41 µM (active); in assay [19], 1.53 µM (active); in assay [10], 1.2 µM (active); in assay [11] it was 3.05 µM (active); in [13] it was 3.63 µM (active). Besides, the outcome in [4], in assay [5], in [7], in assay [8] and in [12] was inactive.
Turning to `CC(C)(C)C(O)/C(=C\c1ccc(Cl)cc1Cl)n1cncn1` (configuration not stated), the AC50 in [1] is 1.89 µM (active); in [9] it was 8.76 µM (active); in assay [10], 1.89 µM (active); in [11], 0.825 µM (active); in [12] it was 29.4 µM (active); in assay [13] it was 0.621 µM (active). For the same compound, the result in assay [14], in assay [4] and in [17] was inactive.
`C[C@H]1[C@H](c2ccc(Cl)cc2)SC(=O)N1C(=O)NC1CCCCC1`: the result in assay [1], in assay [14], in assay [4], in assay [7], in [9] and in assay [17] was inactive. The AC50 in assay [10] is 1.9 µM (active); in assay [11], 5.84 µM (active); in [12] it was 35.2 µM (active); in [13], 2.58 µM (active).

The values above are taken from PubChem BioAssay (EPA / NIEHS).
